Laboratory results reported in PubChem BioAssay (EPA / NIEHS).
Where “and” joins values, the source holds several entries; their conditions need not be identical. Equal entries are not always repeated. Some structures have more than one record in an assay (separate samples or runs), and their calls can disagree. Calls of active or inactive are those of the source. Rule for the calls: active = hit-call score of the fitted dose curve at least 0.9, where 1 is the maximum; inactive = score below 0.9.

Key:
[1] = BSK_3C_SRB: Viability Assessment in the BioMAP Diversity Plus: 3C Assay (AID 2283023); settings: primary human endothelial cells (HUVEC);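 note: fitted both ways against DMSO so a hit may be signal rise or drop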
Outline: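 Absorbance at 560 nm of sulforhodamine B-stained (0.1%) total protein served as a cytotoxicity readout in human umbilical vein endothelial cells, 24 h after chemical treatment. Signal was fitted bidirectionally relative to DMSO.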

[2] = read-out: Matrix Metallopeptidase 1 (MMP1), MMP1 (gene 4312); test: BSK_BE3C_MMP1: BioMAP Diversity Plus: BE3C Assay for Matrix Metallopeptidase 1 (MMP1) Biomarker Activity (AID 2283024); settings: primary human bronchial epithelial cells; actives raise or lower the signal
Outline: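 Human bronchial epithelial cells (BE3C system) exposed to compound for 24 h; MMP1 then quantified by ELISA. Activity was fitted in both directions relative to DMSO.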

[3] = BSK_3C_Vis: BioMAP Diversity Plus: 3C Assay for Morphology Visualization (AID 2283025); settings: primary human endothelial cells (HUVEC);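 note: fitted both ways so gain or loss versus DMSO counts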;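 for AC50: light microscopy image of cell morphology used as background control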
Outline: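 Chemicals were added to primary human umbilical vein endothelium, cells were incubated 24 h, and morphology was then visualized by light microscopy. Gain or loss of signal was fitted bidirectionally relative to DMSO.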

[4] = read-out: Pselectin, SELP (gene 6403); test: BSK_4H_Pselectin: BioMAP Diversity Plus: 4H Assay for Pselectin Biomarker Activity (AID 2283026); settings: primary human endothelial cells (HUVEC); actives raise or lower the signal
Outline: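 ELISA read-out of P-selectin on human umbilical vein endothelium after 24 h of dosing. Values derive from bidirectional fitting relative to DMSO. Parallel SRB protein staining flagged overt cytotoxicity.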

[5] = BSK_4H_SRB: Viability Assessment in the BioMAP Diversity Plus: 4H Assay (AID 2283027); settings: primary human endothelial cells (HUVEC);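 note: cells exposed to compound for 24 h before staining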;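 for AC50: curves fitted both ways versus DMSO so AC50 may be loss or gain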
Outline: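 Absorbance at 560 nm of SRB-stained total protein served as the viability read-out in confluent primary human umbilical vein endothelium 24 h after chemical treatment. Curves were fitted bidirectionally against DMSO as negative control.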

[6] = BSK_BE3C_SRB: Viability Assessment in the BioMAP Diversity Plus: BE3C Assay (AID 2283028); settings: primary human bronchial epithelial cells;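 for AC50: fitted both ways so AC50 may mark signal gain or loss versus DMSO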
Outline: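 Cells (human bronchial epithelial, primary) are treated with chemicals, and after 24 h the parallel cultures are fixed in 10% TCA. These are then stained with 0.1% SRB and read at 560 nm. Gain or loss of signal is fitted relative to DMSO.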

[7] = read-out: Thrombomodulin, THBD (gene 7056); test: BSK_3C_Thrombomodulin: BioMAP Diversity Plus: 3C Assay for Thrombomodulin Biomarker Activity (AID 2283029); settings: primary human endothelial cells (HUVEC); actives raise or lower the signal
Outline: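 Read-out is ELISA of thrombomodulin on human umbilical vein endothelium 24 h after chemical dosing. Gain or loss of signal is scored relative to DMSO. Overt cytotoxicity is checked in parallel cultures by sulforhodamine B staining.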

[8] = read-out: Urokinase-type plasminogen activator receptor (uPAR), PLAUR (gene 5329); test: BSK_4H_uPAR: BioMAP Diversity Plus: 4H Assay for Urokinase-type plasminogen activator receptor (uPAR) Biomarker Activity (AID 2283030); settings: primary human endothelial cells (HUVEC); actives raise or lower the signal
Outline: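 Cell-surface uPAR ELISA signal, measured 24 h after dosing human umbilical vein endothelial cells, was analyzed with bidirectional fitting relative to DMSO. Parallel SRB staining of total protein tracked overt cytotoxicity.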

[9] = read-out: Vascular endothelial growth factor receptor 2 (Homo sapiens) (UniProt P35968); test: BSK_4H_VEGFRII: BioMAP Diversity Plus: 4H Assay for Vascular endothelial growth factor receptor 2 (VEGFR2) Biomarker Activity (AID 2283031); settings: primary human endothelial cells (HUVEC); actives raise or lower the signal;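 for AC50: cell-surface VEGFR2 protein level quantified by ELISA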
Outline: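 ELISA read-out of VEGFRII in primary human umbilical vein endothelium, taken 24 h after chemical treatment. Responses are expressed relative to DMSO, with bidirectional fitting.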

[10] = read-out: Vascular cell adhesion molecule 1 (VCAM1), VCAM1 (gene 7412); test: BSK_4H_VCAM1: BioMAP Diversity Plus: 4H Assay for Vascular cell adhesion molecule 1 (VCAM1) Biomarker Activity (AID 2283033); settings: primary human endothelial cells (HUVEC); actives raise or lower the signal
Outline: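 ELISA read-out of VCAM-1 on human umbilical vein endothelium 24 hours after chemical dosing; gain or loss of signal was fitted relative to DMSO, with sulforhodamine B staining of parallel cultures flagging overt cytotoxicity.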

[11] = read-out: Interferon-gamma inducible Protein 10 (IP10), CXCL10 (gene 3627); test: BSK_BE3C_IP10: BioMAP Diversity Plus: BE3C Assay for Interferon-gamma inducible Protein 10 (IP10) Biomarker Activity (AID 2283034); settings: primary human bronchial epithelial cells; actives raise or lower the signal
Outline: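 Chemical is dosed onto human lung bronchial epithelial primary cells, cultures are incubated 24 h, and IP-10 is then quantified by ELISA. Gain or loss of signal is fitted in both directions relative to DMSO.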

[12] = read-out: Monokine induced gamma interferon (MIG), CXCL9 (gene 4283); test: BSK_BE3C_MIG: BioMAP Diversity Plus: BE3C Assay for Monokine induced gamma interferon (MIG) Biomarker Activity (AID 2283035); settings: primary human bronchial epithelial cells; actives raise or lower the signal
Outline: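 MIG level was determined by ELISA after 24 h chemical treatment of primary human bronchial epithelial cells. Values were fitted bidirectionally with DMSO as the negative control and activity baseline.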

[13] = read-out: Transforming growth factor beta 1 (TGFb1), TGFB1 (gene 7040); test: BSK_BE3C_TGFb1: BioMAP Diversity Plus: BE3C Assay for Transforming growth factor beta 1 (TGFb1) Biomarker Activity (AID 2283036); settings: primary human bronchial epithelial cells; actives raise or lower the signal
Outline: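 Primary human lung bronchial epithelial cells; compound exposure 24 h; TGF-b1 by ELISA; bidirectional fit, DMSO baseline. Parallel SRB total-protein staining for cytotoxicity.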

[14] = read-out: Plasminogen activator inhibitor-1 (PAI1), SERPINE1 (gene 5054); test: BSK_BE3C_PAI1: BioMAP Diversity Plus: BE3C Assay for Plasminogen activator inhibitor-1 (PAI1) Biomarker Activity (AID 2283037); settings: primary human bronchial epithelial cells; actives raise or lower the signal
Outline: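 Primary human lung bronchial epithelial cells; chemical dosing; 24 h; PAI-1 measured by ELISA; bidirectional fit referenced to DMSO as negative control.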

[15] = read-out: urokinase plasminogen activator (uPA), PLAU (gene 5328); test: BSK_BE3C_uPA: BioMAP Diversity Plus: BE3C Assay for urokinase plasminogen activator (uPA) Biomarker Activity (AID 2283038); settings: primary human bronchial epithelial cells; actives raise or lower the signal
Outline: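 Bronchial epithelial cells (human, primary); chemical 24 h; uPA by ELISA; bidirectional fit vs DMSO. SRB (0.1%, after 10% TCA fixation, 560 nm) in parallel cultures for cytotoxicity.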

[16] = read-out: Urokinase-type plasminogen activator receptor (uPAR), PLAUR (gene 5329); test: BSK_BE3C_uPAR: BioMAP Diversity Plus: BE3C Assay for Urokinase-type plasminogen activator receptor (uPAR) Biomarker Activity (AID 2283039); settings: primary human bronchial epithelial cells; actives raise or lower the signal
Outline: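 Human bronchial epithelial primary cells; chemical exposure 24 h; uPAR by ELISA; bidirectional fit vs DMSO control.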

[17] = read-out: Interleukin-6 (IL6), IL6 (gene 3569); test: BSK_CASM3C_IL6: BioMAP Diversity Plus: CASM3C Assay for Interleukin-6 (IL6) Biomarker Activity for (AID 2283040); settings: primary human coronary artery smooth muscle cells; actives raise or lower the signal
[18] = read-out: Tissue plasminogen activator (tPA), PLAT (gene 5327); test: BSK_BE3C_tPA: BioMAP Diversity Plus: BE3C Assay for Tissue plasminogen activator (tPA) Biomarker Activity (AID 2283041); settings: primary human bronchial epithelial cells; actives raise or lower the signal
Outline: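 Primary human lung bronchial epithelial cultures receive test chemical; after 24 h, tPA is quantified by ELISA, and gain or loss of signal is fitted bidirectionally relative to DMSO baseline.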

[19] = read-out: Interleukin-8 (IL8), CXCL8 (gene 3576); test: BSK_CASM3C_IL8: BioMAP Diversity Plus: CASM3C Assay for Interleukin-8 (IL8) Biomarker Activity (AID 2283042); settings: primary human coronary artery smooth muscle cells; actives raise or lower the signal;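 note: IL-8 protein level quantified by ELISA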
[20] = read-out: Human Leukocyte Antigen - DR isotype (HLADR), HLA-DRA (gene 3122); test: BSK_BE3C_HLADR: BioMAP Diversity Plus: BE3C Assay for Human Leukocyte Antigen - DR isotype (HLADR) Biomarker Activity (AID 2283032); settings: primary human bronchial epithelial cells; actives raise or lower the signal
Outline: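 ELISA read-out of HLA-DR on human lung bronchial epithelial primary cells, measured 24 h post-dosing. Both increases and decreases were scored relative to DMSO vehicle.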

Measured: AC50

Oc1c(Cl)c(Cl)c(Cl)c(Cl)c1Cl
active: [1] 15.4 µM and 13 µM | [2] 26.1 µM | [3] 14.1 µM | [4] 8.49 µM and 9.69 µM | [5] 10.2 µM and 9.07 µM | [6] 4.33 µM and 28.2 µM | [7] 20 µM | [8] 5.58 µM and 9.79 µM | [9] 11.6 µM | [10] 10.2 µM and 21.5 µM | [11] 5.02 µM and 5.67 µM | [12] 11.8 µM and 30.3 µM | [13] 9.53 µM | [14] 1.18 µM and 10.5 µM | [15] 4.12 µM and 14.7 µM | [16] 7.14 µM and 24.6 µM | [18] 2.56 µM and 7.59 µM | [19] 2.09 µM
inactive: [2] | [3] | [7] | [9] | [13] | [17] | [19]

CC#Cc1cc(C)nc(Nc2ccccc2)n1
inactive: [1] | [2] | [3] | [4] | [5] | [6] | [7] | [8] | [9] | [20] | [11] | [12] | [13] | [14] | [15] | [16] | [17] | [18] | [19]
active: [10] 18.1 µM

CCCCCCCCCC[N+](C)(C)CCCCCCCCCC
inactive: [7]
active: [1] 2 µM | [2] 4.95 µM | [3] 4.15 µM | [4] 1.99 µM | [5] 2.01 µM | [6] 5.15 µM | [8] 6.83 µM | [9] 2.01 µM | [11] 5.48 µM | [12] 8.77 µM | [13] 5.35 µM | [14] 3.71 µM | [15] 5.43 µM | [16] 5.55 µM | [17] 4.9 µM | [18] 3.61 µM | [19] 5.54 µM

COc1ccc(O)c(C(C)(C)C)c1
active: [19] 5.43 µM
inactive: [1] | [2] | [3] | [4] | [5] | [6] | [7] | [8] | [9] | [10] | [11] | [12] | [14] | [15] | [16] | [17] | [18] | [19]

CN(C)CCO
inactive: [1] | [2] | [3] | [5] | [6] | [7] | [8] | [9] | [20] | [10] | [11] | [12] | [13] | [14] | [15] | [16] | [17] | [18] | [19]

Nc1ccc(-c2ccc(N)cc2)cc1
active: [18] 6.73 µM
inactive: [1] | [2] | [3] | [4] | [5] | [6] | [7] | [8] | [9] | [10] | [11] | [12] | [13] | [14] | [15] | [16] | [17] | [19]
